The whole screen tested about 39,000 compounds, of which about 3,300 (8.5%) were called active. The entries come from a sample that favours actives as a whole.
Tested on: HepG2
Experiment: cytotoxicity call (relative viability < 0.9)
Details: 10 µM

| SMILES | cytotoxicity call |
| --- | --- |
| c1cnc(N2CCOC[C@@]3(CCCNC3)C2)cn1 | inactive |
| CC12CCC3C(CCC4CC(O)CCC43C)C1CCC2O (stereo unspecified) | inactive |
| Cn1c(CCN)nc2ccccc21 | inactive |
| CC=C(C)C(=O)OC1CC(OC(C)=O)C2(C(=O)OC)COC3C2C12COC(O)(C(=O)OC)C2C(C)(C12OC1(C)C1CC2OC2OC=CC21O)C3O (stereo unspecified) | inactive |
| Nc1nc(=O)c2ncn([C@H]3O[C@@H](COP(=O)(O)OP(O)(O)=S)[C@H](O)[C@@H]3O)c2[nH]1 | inactive |
| C[C@@]12C(=O)OC(=O)[C@]1(C)[C@H]1CC[C@@H]2O1 | active |
| COC(=O)C[C@@H]1CC[C@H]2NC[C@H](O)COC[C@@H]2O1 | inactive |
| CC(=O)O[C@H]1C[C@H](O[C@H]2[C@@H](O)C[C@H](O[C@H]3[C@@H](O)C[C@H](O[C@H]4CC[C@@]5(C)[C@@H](CC[C@H]6[C@@H]5C[C@@H](O)[C@]5(C)[C@@H](C7=CC(=O)OC7)CC[C@]65O)C4)O[C@@H]3C)O[C@@H]2C)O[C@H](C)[C@H]1O[C@@H]1O[C@H](CO)[C@@H](O)[C@H](O)[C@H]1O | active |
| CC1=C[C@H]2O[C@@H]3[C@H](O)[C@@H](O[C@H]4O[C@H](CO)[C@@H](O)[C@H](O)[C@H]4O)[C@](C)([C@@]2(CO)CC1)[C@]31CO1 | active |
| CC[C@@H](C)C(=O)O[C@H]1[C@H](O)[C@H]2[C@@H](CN3C[C@@H](C)CC[C@@H]3[C@@]2(C)O)[C@H]2C[C@]34O[C@]5(O)[C@@H](OC(=O)[C@@](C)(O)CC)CC[C@@]3(C)[C@@H]5[C@@H](OC(C)=O)[C@@H](OC(C)=O)[C@@H]4[C@@]21O | inactive |
| N[C@@H](c1ccccc1)[C@@H](N)c1ccccc1 | inactive |
| NC[C@@H](O)c1ccc(Br)cc1 | inactive |
| O=C1NC(=O)C(=C[C@@H]2CC=CCC2)C(=O)N1 | inactive |
| CO[C@@H]1C[C@@H](C[C@H]2CC[C@H](C)[C@H]([C@@H](C)C(=O)O)O2)O[C@]2(O[C@](C)([C@H]3CC[C@@](C)([C@H]4O[C@@H]([C@H]5O[C@@](O)(CO)[C@H](C)C[C@@H]5C)C[C@@H]4C)O3)C[C@H]2C)[C@@H]1C | active |
| CC12CCC3C(CCC45OC4C(O)=C(C#N)CC35C)C1CCC2O (stereo unspecified) | inactive |
| Cc1cccnc1N1CCNCC1 | inactive |
| CC12C=CC(=O)C=C1CCC1C2CCC2(C)C(=O)CCC12 (stereo unspecified) | inactive |
| c1ccc2sc(C3(N4CCCCC4)CCCCC3)cc2c1 | inactive |
| C/C=C(\C)C(=O)O[C@H]1C[C@@H](OC(C)=O)[C@@]2(C(=O)OC)CO[C@H]3[C@@H](O)[C@@](C)([C@]45O[C@@]4(C)[C@H]4C[C@@H]5O[C@H]5OC=C[C@@]54O)[C@H]4[C@]1(CO[C@]4(O)C(=O)OC)[C@@H]32 | inactive |
| Cn1cc(NC(=O)c2cc(NC(=O)CNC(=N)N)cn2C)cc1C(=O)NCCC(=N)N | inactive |
| CO[C@H]1[C@@H](O)C[C@@H](O[C@H]2[C@@H](O)C[C@@H](O[C@H]3[C@@H](O)C[C@@H](O[C@H]4CC[C@@]5(C)[C@@H](CC[C@H]6[C@@H]5C[C@@H](O)[C@@]5(C)[C@H](C7=CC(=O)OC7)CC[C@@]65O)C4)O[C@@H]3C)O[C@@H]2C)O[C@@H]1C | active |
| CC[C@@H](C(=O)[C@@H](C)[C@@H](O)[C@H](C)[C@@H]1O[C@@H]([C@@H](CC)C(=O)O)CC[C@@H]1C)[C@H]1O[C@]2(C=C[C@@H](O)[C@]3(CC[C@@](C)([C@H]4CC[C@](O)(CC)[C@H](C)O4)O3)O2)[C@H](C)C[C@@H]1C | inactive |
| O=[N+]([O-])O[C@@H]1CO[C@H]2[C@@H]1OC[C@@H]2O | inactive |
| OCC[N+]12CN3CN(CN(C3)C1)C2 | inactive |
| Cc1c(N)nc([C@H](CC(N)=O)NC[C@@H](N)C(N)=O)nc1C(=O)N[C@H](C(=O)N[C@@H](C)[C@H](O)[C@@H](C)C(=O)N[C@@H](C(=O)NCCc1nc(-c2nc(C(=O)NCCC[S+](C)C)cs2)cs1)[C@@H](C)O)[C@@H](O[C@H]1O[C@H](CO)[C@H](O)[C@@H](O)[C@H]1O[C@H]1O[C@H](CO)[C@@H](O)[C@H](OC(N)=O)[C@@H]1O)c1c[nH]cn1 | inactive |
| Cl.c1ccc2c(c1)OCC(C1=NCCN1)O2 (stereo unspecified) | active |

| SMILES | cytotoxicity call |
| --- | --- |
| C[C@H](N)Cn1ccc2cc(F)c(Cl)cc21 | inactive |
| Cc1ccc(N=CN(C)C=Nc2ccc(C)cc2C)c(C)c1 | inactive |
| Cc1ccc2n[nH]c(CN)c2c1 | inactive |
| c1cnc(N[C@@H]2CO[C@@]3(CCNC3)C2)cn1 | inactive |
| Cc1ccc(C[C@H]2CCCN2)cc1C | inactive |
| CSC1=NN1c1cc(C)nc(N)n1 | inactive |
| Cc1ccc(OC(=O)N(C)C[C@H]2OCc3ccccc3-c3c(n(C)c4ccccc34)C(=O)N([C@H](C)CO)C[C@@H]2C)cc1 | active |
| CC(=O)N[C@H]1C(=O)NC(=S)N(c2ccccc2)C1=O | inactive |
| CC1=C[C@H]2[C@]3(O)[C@H](C=C(CO)C[C@]2(O)C1=O)[C@H]1C(C)(C)[C@@]1(O)[C@H](O)[C@@H]3C | inactive |
| C[C@@H]1[C@H](O)[C@@H](C)/C=C\C=C/CC\C=C/C=C\C=C/C=C\[C@H](O[C@@H]2O[C@H](C)[C@@H](O)[C@H](N)[C@@H]2O)C[C@@H]2O[C@](O)(C[C@@H](O)[C@H](O)CC[C@@H](O)C[C@@H](O)C[C@@H](O)CC(=O)O[C@H]1C)C[C@H](O)[C@H]2C(=O)O | inactive |
| CNc1ccc(C(=O)C[C@@H](O)CC[C@@H](C)[C@H]2OC(=O)C[C@@H](O)CC(=O)C[C@@H](O)C[C@@H](O)C[C@@H](O)C[C@@H](O)C[C@@]3(O)C[C@@H](O)[C@H](C(=O)OC)[C@@H](C[C@@H](O[C@@H]4O[C@H](C)[C@@H](O)[C@H](N)[C@@H]4O)\C=C/C=C\C=C/C=C\C=C/C=C\C=C/[C@@H]2C)O3)cc1 | inactive |
| COc1cc(C(=O)O)cc(OC)c1OC | inactive |
| C[C@@H](N)Cc1ccc(O)cc1 | inactive |
| CO[C@H]1C[C@H](O[C@H]2CC[C@]3(C=O)[C@H]4CC[C@]5(C)[C@@H](C6=CC(=O)OC6)CC[C@]5(O)[C@@H]4CC[C@]3(O)C2)O[C@H](C)[C@H]1O | active |
| C[C@@H]1O[C@@H](O[C@H]2CC[C@]3(C=O)[C@H]4CC[C@]5(C)[C@@H](C6=CC(=O)OC6)CC[C@]5(O)[C@@H]4CC[C@]3(O)C2)[C@H](O)[C@H](O)[C@H]1O | active |
| C#CCO[C@H]1CN2CCC1CC2 | inactive |
| CC(C)c1ccc2c(c1)[C@H](O)[C@H](N)CCO2 | inactive |
| CC(C)(O)/C=C/C(=O)[C@](C)(O)[C@H]1[C@H](O)C[C@@]2(C)[C@H]3CC=C4[C@@H](CC(=O)C(=O)C4(C)C)[C@]3(C)C(=O)C[C@]12C | active |
| CN1C(=O)NC(=O)/C(=C\c2ccc(O)cc2)C1=O | inactive |
| C[C@@H]1CN([C@@H](C)CO)C(=O)CCCn2nncc2CO[C@@H]1CN(C)C(=O)Oc1cccc2ccccc12 | inactive |
| CCCCCCCCCCCCCC(=O)O[C@@H]1[C@@H](C)[C@@]2(O)[C@@H](C=C(CO)C[C@]3(O)C(=O)C(C)=C[C@@H]23)[C@@H]2C(C)(C)[C@]12OC(C)=O | active |
| CC(=O)O[C@@]12CO[C@@H]1C[C@H](O)[C@@]1(C)C(=O)[C@H](O)C3=C(C)[C@@H](OC(=O)[C@H](O)[C@@H](NC(=O)c4ccccc4)c4ccccc4)C[C@](O)([C@@H](OC(=O)c4ccccc4)[C@H]21)C3(C)C | active |
| NCCNC[C@@H](N)CCCNC(N)=N[N+](=O)[O-].O=CC(F)(F)F | inactive |
| CC1=C(O)C(=O)C=C2C1=CC=C1C2(C)CCC2(C)C3CC(C)(C(=O)O)CCC3(C)CCC12C (stereo unspecified) | active |
| C=C1[C@H]2CC[C@H]3[C@]4(C)C[C@H](O[C@H]5O[C@@H](CO)[C@@H](OS(=O)(=O)O)[C@H](OS(=O)(=O)O)[C@H]5OC(=O)CC(C)C)C[C@@H](C(=O)O)[C@H]4CC[C@]3(C2)[C@H]1O | inactive |

— the antibiotic and cytotoxicity screens of Wong et al. (2023)
